Hits are enriched below; roughly 3.7% of the tested compounds scored in any of these assays.
GLP-1R agonist = agonists of human GLP-1 receptor | P43220 | HEK293 GLP-1R CRE-luciferase, luminescence, 4-6 h; cells express a hypersensitive GLP-1R form | Potency, µM (highest dose often 45.6 µM), for the others: top-dose activation, usual class: activators | 380,000 compounds, 0.007% hits | AID 624172; also: % of control where 0% means no effect
Target sequence (P43220 whole entry, looked up): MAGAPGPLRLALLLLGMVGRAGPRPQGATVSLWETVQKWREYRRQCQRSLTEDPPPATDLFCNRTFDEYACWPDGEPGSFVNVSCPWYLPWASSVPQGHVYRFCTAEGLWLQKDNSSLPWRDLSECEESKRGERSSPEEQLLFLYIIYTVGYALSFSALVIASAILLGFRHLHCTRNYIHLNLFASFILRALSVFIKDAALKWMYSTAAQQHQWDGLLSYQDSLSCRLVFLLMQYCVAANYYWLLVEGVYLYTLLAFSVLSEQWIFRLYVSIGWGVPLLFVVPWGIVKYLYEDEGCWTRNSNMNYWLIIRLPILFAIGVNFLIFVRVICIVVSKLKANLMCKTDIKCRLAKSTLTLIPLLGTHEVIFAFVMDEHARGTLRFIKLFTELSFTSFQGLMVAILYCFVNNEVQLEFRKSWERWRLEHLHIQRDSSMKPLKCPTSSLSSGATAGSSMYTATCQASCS
S2 tox = viability counter-screen for ATXN expression inhibitors; S2 cells (HEK-293 line with an ATXN2-luciferase reporter) viability, CellTiter-Fluor protease fluorescence, 24 h; Potency, µM (highest dose often 56.7 µM), most hits filed as cytotoxic; 400,000 compounds, 0.49% hits; also: nearly all actives have a fitted effect of over 40% in size
TGFb inhibitor = blocks TGF-b signaling. HepG2 CAGA-GFP TGF-b/SMAD3 reporter, GFP fluorescence, 18 h; TGF-beta stimulated, 500 pg/mL final. Potency, µM (top dose mostly 46.1 µM), inactives show at the top dose activity, negative = inhibition, actives largely listed as inhibitors. 410,000 compounds, 1.2% hits. AID 588855; also: % is scaled to controls: 0 for no effect and ±100 for the full control effect; nearly all actives have a fitted effect of over 65% in size
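Inhibition of TGF-beta-driven CAGA-GFP reporter expression in HEPG2 cells is measured by cellular GFP fluorescence after 18 h stimulation with 500 pg/mL recombinant TGF-beta in 1% FBS medium at 37 degrees C.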
ATXN2 expr inh = reduces ATXN2 reporter expression in HEK-293 cells; 360,000 compounds, 0.72% hits; Potency, µM (series often up to 57 µM), for inactives: at the highest dose activity change, negative = inhibition, most hits filed as inhibitors; HEK-293 ATXN2-luciferase reporter, luminescence, 24 h; also: % is scaled to controls: 0 for no effect and ±100 for the full control effect; nearly all actives have a fitted effect of over 55% in size
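qHTS (up to 57 uM final) was run with 24 h compound exposure of reporter cells at 37 °C. Each well was multiplexed: SteadyGlo luminescence measured ATXN2-luciferase expression after a fluorogenic Gly-Phe-AFC viability readout (25 uM final).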
GLP1R inv ag = acts as inverse agonist at human GLP-1 receptor. P43220. HEK293 GLP-1R CRE-luciferase, luminescence, 24 h; GLP-1R form is constitutively active. Potency, µM (doses to about 38.3 µM), for inactives: at the top dose activity change, negative = inhibition, actives largely listed as inhibitors. 410,000 compounds, 1.6% hits. AID 624417; also: % is scaled to controls: 0 for no effect and ±100 for the full control effect; nearly all actives have a fitted effect of over 55% in size
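HEK293 cells stably co-expressing constitutively active GLP-1R and a cAMP-responsive luciferase reporter were seeded in DMEM with 10% Nu serum, given compounds after 12 h, and incubated 24 h at 37 deg C. Luminescence was then read.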
HepG2 viability = counter-screen for TGF-b inhibitors: cytotoxicity in HepG2 cells. HepG2 CAGA-GFP viability, ATP luminescence, 18 h. Potency, µM (top dose mostly 46.1 µM), without a hit: at the highest dose activity change, negative = cytotoxicity, usual class: cytotoxic. 410,000 compounds, 0.76% hits. AID 588856
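CellTiter-Glo luminescence gave cytotoxicity after 18 hours at 37 degrees C. The cells were HepG2 CAGA-GFP in 1% FBS DMEM, stimulated with 500 pg/mL TGF-beta after compound addition. %Activity was normalised to no-cell wells (complete cell-killing) and DMSO (no toxicity), and curves were fitted and classified.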
* hit, by the source's call; ! = not active in a repeat. Calls follow the shape of the dose curve; as a rule, active = well fitted curve in the direction sought with a large enough effect; inconclusive = small, poorly fitted or top-dose-only effect, or another doubt; inactive = no such curve, though single readings can be large; an effect the other way counts as inactive or inconclusive. Potency is read from the fitted curve at half-maximal effect.

O=C(N/N=C/c1ccc(-c2ccccc2)o1)c1ccccc1O was read as GLP-1R agonist 5.9%, S2 tox inactive, TGFb inhibitor -7.8%, ATXN2 expr inh -4.4%, GLP1R inv ag 10µM* and HepG2 viability -23.2%.
For CN(C)c1ccc(/C=C/c2ccnc3c([N+](=O)[O-])cccc23)cc1 the results were TGFb inhibitor -2.4% and HepG2 viability -39.7%.
Screening COc1ccc(CCSc2n[nH]c(C(C)C)n2)cc1 returned TGFb inhibitor -2.3% and HepG2 viability -4.6%.
Screening CC1(C)CCN2CCC(C)(C)c3c(O)ccc1c32 returned GLP-1R agonist -0.7%, S2 tox inconclusive, TGFb inhibitor 60.7%, ATXN2 expr inh 3.16µM*, GLP1R inv ag inconclusive and HepG2 viability -17.9%.
`O=C(Nc1ccc2nc3n(c(=O)c2c1)CCCC3)c1cccc([N+](=O)[O-])c1` gave GLP-1R agonist 21.9%, S2 tox inconclusive, TGFb inhibitor -0.1%, ATXN2 expr inh 8.4%, GLP1R inv ag 42.7% and HepG2 viability -5.1%.
Screening CC1=C(C(=O)OC2CCCCC2)C(c2ccco2)C2=C(CC(C)(C)CC2=O)N1 (stereo not drawn) returned GLP-1R agonist 1.2%, S2 tox inconclusive, TGFb inhibitor 16.6%, ATXN2 expr inh inconclusive, GLP1R inv ag 8.91µM* and HepG2 viability -7.5%.
`COCCc1ccc(OCC2CO2)cc1` (stereo not drawn) gave S2 tox inactive and ATXN2 expr inh 6.8%.
O=C(CSc1nc(-c2ccc(F)cc2)[nH]c1-c1ccc(F)cc1)Nc1ccc2c(c1)OCCO2 was read as TGFb inhibitor 7.94µM*, ATXN2 expr inh inconclusive, GLP1R inv ag inconclusive and HepG2 viability -57.4%.
Screening Cc1cccc(/C=N/NC(=O)c2ccc(NC(=O)c3ccc(Cl)cc3)cc2)n1 returned GLP-1R agonist 12.1%, S2 tox inactive, TGFb inhibitor 12.6µM*, ATXN2 expr inh -23.4%, GLP1R inv ag inconclusive and HepG2 viability -68.6%.
`CCOc1ccccc1N1CCN(c2nc3ccccc3nc2C(C#N)C(=O)OC)CC1` (stereo not drawn) gave GLP-1R agonist -10.2%, S2 tox inactive, TGFb inhibitor 0.6%, ATXN2 expr inh 4.0%, GLP1R inv ag 6.7% and HepG2 viability 6.6%.
`COC(=O)C1=C[C@@H](C(=O)OC)C2C3=C(C(=O)[C@@]2(C)NC(=O)c2ccccc2)[C@H](c2ccccc2)n2c(=O)n(-c4ccccc4)c(=O)n2[C@@H]3C1` (stereo partly drawn) gave TGFb inhibitor 10.4% and HepG2 viability 3.3%.
For N#C/C(=C(/O)c1ccc(-c2cccc([N+](=O)[O-])c2)o1)c1nc2ccccc2s1 the results were GLP-1R agonist 1.2%, S2 tox inactive, TGFb inhibitor 12.6µM*, ATXN2 expr inh 22.7%, GLP1R inv ag inconclusive and HepG2 viability -72.1%.
C=C1CCN(C(C(=O)NCc2ccc(Cl)c(Cl)c2)C(C)C)S(=O)(=O)c2ccccc21 (stereo not drawn) was read as TGFb inhibitor inconclusive and HepG2 viability -20.1%.
c1cnc2c(c1)ccc1cccnc12 was read as GLP-1R agonist -1.0%, S2 tox inconclusive, TGFb inhibitor inconclusive, ATXN2 expr inh 5.62µM*!, GLP1R inv ag inconclusive and HepG2 viability -11.9%.
Cn1c(SCc2cccc([N+](=O)[O-])c2)nc2ccccc2c1=O was read as GLP-1R agonist 1.9%, S2 tox inactive, TGFb inhibitor inconclusive, ATXN2 expr inh -32.9%, GLP1R inv ag inconclusive and HepG2 viability -5.2%.
Cc1ccc(-n2c(C)c(C)c3c(NCCN(C)C)ncnc32)cc1 was read as GLP-1R agonist -2.8%, S2 tox inconclusive, TGFb inhibitor -3.2%, ATXN2 expr inh 10.2%, GLP1R inv ag 10µM* and HepG2 viability -21.5%.

Screening data from PubChem.
